# Calls of active or inactive are those of the source. Rule for the calls: active = hit-call score of the fitted dose curve at least 0.9, where 1 is the maximum; inactive = score below 0.9.
# Key:
# [1] = read-out: Interleukin-1 alpha (IL1a), IL1A (gene 3552); assay: BSK_KF3CT_IL1a: BioMAP Diversity Plus: KF3CT Assay for Interleukin-1 alpha (IL1a) Biomarker Activity (AID 2283070); conditions: primary human keratinocytes with fibroblasts; actives raise or lower the signal
# How it was run: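 Human keratinocyte plus foreskin fibroblast primary co-culture, sampled 24 h after chemical dosing. IL-1a measured by ELISA; responses fitted bidirectionally against DMSO baseline (negative control), so gain or loss of signal both count.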
# [2] = read-out: TIMP metallopeptidase inhibitor 2 (TIMP2), TIMP2 (gene 7077); assay: BSK_KF3CT_TIMP2: BioMAP Diversity Plus: KF3CT Assay for TIMP metallopeptidase inhibitor 2 (TIMP2) Biomarker Activity (AID 2283071); conditions: primary human keratinocytes with fibroblasts; actives raise or lower the signal
# How it was run: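 Cells: human keratinocytes co-cultured with foreskin fibroblasts. Treat with chemical, 24 h. Measure TIMP-2 by ELISA; fit curves bidirectionally vs DMSO baseline.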
# [3] = read-out: Transforming growth factor beta 1 (TGFb1), TGFB1 (gene 7040); assay: BSK_KF3CT_TGFb1: BioMAP Diversity Plus: KF3CT Assay for Transforming growth factor beta 1 (TGFb1) Biomarker Activity (AID 2283072); conditions: primary human keratinocytes with fibroblasts; actives raise or lower the signal
# How it was run: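 Primary human skin cells (keratinocytes, foreskin fibroblasts) were co-cultured, exposed to test chemical and sampled at 24 h. TGF-b1 levels were measured by ELISA and fitted bidirectionally relative to DMSO.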
# [4] = read-out: Matrix Metallopeptidase 9 (MMP9), MMP9 (gene 4318); assay: BSK_KF3CT_MMP9: BioMAP Diversity Plus: KF3CT Assay for Matrix Metallopeptidase 9 (MMP9) Biomarker Activity (AID 2283074); conditions: primary human keratinocytes with fibroblasts; actives raise or lower the signal;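 for AC50: MMP9 protein level quantified by ELISA in the co-culture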
# How it was run: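 Keratinocyte plus foreskin fibroblast human primary skin co-culture was dosed with chemical and MMP-9 was quantified by ELISA 24 h later. Bidirectional curve fitting used DMSO as negative control and activity baseline.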
# [5] = read-out: urokinase plasminogen activator (uPA), PLAU (gene 5328); assay: BSK_KF3CT_uPA: BioMAP Diversity Plus: KF3CT Assay for urokinase plasminogen activator (uPA) Biomarker Activity (AID 2283075); conditions: primary human keratinocytes with fibroblasts; actives raise or lower the signal
# How it was run: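 Human keratinocyte plus foreskin fibroblast primary co-culture exposed to chemical for 24 h. uPA levels were quantified by ELISA, and activity was fitted bidirectionally against a DMSO negative-control baseline.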
# [6] = read-out: E-selectin (Homo sapiens) (UniProt P16581); assay: BSK_LPS_Eselectin: BioMAP Diversity Plus: LPS Assay for Eselectin Biomarker Activity (AID 2283077); conditions: primary human HUVEC with PBMC; actives raise or lower the signal
# How it was run: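 Signal of E-selectin, detected by ELISA, served as the endpoint; cells were umbilical vein endothelium with PBMC, read 24 h after treatment. DMSO defined baseline, and both increases and decreases were fitted.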
# [7] = read-out: Interleukin-8 (IL8), CXCL8 (gene 3576); assay: BSK_LPS_IL8: BioMAP Diversity Plus: LPS Assay for Interleukin-8 (IL8) Biomarker Activity (AID 2283078); conditions: primary human HUVEC with PBMC; actives raise or lower the signal
# How it was run: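 Endothelial cells and PBMC from human donors are co-cultured, treated with chemicals and LPS, then assayed for IL-8 by ELISA after 24 h. Parallel SRB staining (0.1% SRB after 10% TCA fixation, 560 nm) flags cytotoxicity.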
# [8] = BSK_LPS_SRB: Viability Assessment in the BioMAP Diversity Plus: LPS Assay (AID 2283079); conditions: primary human HUVEC with PBMC;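 note: total protein by sulforhodamine B absorbance as a cytotoxicity measure; measured one day after compound addition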
# How it was run: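 Overt cytotoxicity was gauged by sulforhodamine B total-protein staining in a primary human vascular endothelial and mononuclear cell co-culture 24 h post-dosing. Activity was fitted in both directions relative to DMSO.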
# [9] = read-out: Interleukin-1 alpha (IL1a), IL1A (gene 3552); assay: BSK_LPS_IL1a: BioMAP Diversity Plus: LPS Assay for Interleukin-1 alpha (IL1a) Biomarker Activity (AID 2283080); conditions: primary human HUVEC with PBMC; actives raise or lower the signal
# How it was run: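 Measured: IL-1 alpha via ELISA at 24 h in LPS-activated human umbilical vein endothelium–PBMC co-culture. Baseline: DMSO, bidirectional fitting.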
# [10] = read-out: Monocyte Chemoattractant Protein-1 (MCP1), CCL2 (gene 6347); assay: BSK_LPS_MCP1: BioMAP Diversity Plus: LPS Assay for Monocyte Chemoattractant Protein-1 (MCP1) Biomarker Activity (AID 2283081); conditions: primary human HUVEC with PBMC; actives raise or lower the signal;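 for AC50: secreted MCP-1 protein quantified by ELISA in culture supernatant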
# How it was run: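 LPS-stimulated HUVEC/PBMC co-culture; chemical, 24 h; MCP-1 by ELISA; bidirectional fit vs DMSO; cytotoxicity via SRB (0.1% stain, 10% TCA fix, 560 nm) in parallel wells.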
# [11] = BSK_LPS_PGE2: BioMAP Diversity Plus: LPS Assay for Prostaglandin E2 (PGE2) Biomarker Activity (AID 2283082); conditions: primary human HUVEC with PBMC; actives raise or lower the signal;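 for AC50: secreted prostaglandin E2 measured by ELISA in LPS-stimulated co-culture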
# How it was run: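 LPS-activated HUVEC/PBMC co-culture; cmpd dosed, 24 h; PGE2 by ELISA; bidirectional fit vs DMSO; SRB (0.1%, TCA-fixed, 560 nm) in parallel plates for overt cytotox.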
# [12] = read-out: Macrophage colony-stimulating factor (MCSF), CSF1 (gene 1435); assay: BSK_LPS_MCSF: BioMAP Diversity Plus: LPS Assay for Macrophage colony-stimulating factor (MCSF) Biomarker Activity (AID 2283083); conditions: primary human HUVEC with PBMC; actives raise or lower the signal
# How it was run: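 Compound is added to a human vascular primary co-culture of umbilical vein endothelium and blood mononuclear cells. After 24 h, M-CSF is quantified by ELISA. Signal changes are fitted in both directions against DMSO.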
# [13] = read-out: Tissue Factor, F3 (gene 2152); assay: BSK_LPS_TissueFactor: BioMAP Diversity Plus: LPS Assay for Tissue Factor Biomarker Activity (AID 2283084); conditions: primary human HUVEC with PBMC; actives raise or lower the signal
# How it was run: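 In this co-culture system of umbilical vein endothelium with PBMC, stimulated with LPS, cell-surface CD142 is detected by ELISA at 24 h. Endpoint values derive from bidirectional fitting, DMSO serving as baseline.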
# [14] = read-out: Tumor necrosis factor (Homo sapiens) (UniProt P01375); assay: BSK_LPS_TNFa: BioMAP Diversity Plus: LPS Assay for Tumour Necrosis Factor alpha (TNFa) Biomarker Activity (AID 2283085); conditions: primary human HUVEC with PBMC; actives raise or lower the signal;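 for AC50: TNFa protein level quantified by ELISA in the co-culture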
# How it was run: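 Read-out is ELISA of TNFa in primary human endothelial cell–PBMC co-cultures at 24 h after compound. Activity in either direction was fitted against DMSO.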
# [15] = read-out: Vascular cell adhesion molecule 1 (VCAM1), VCAM1 (gene 7412); assay: BSK_LPS_VCAM1: BioMAP Diversity Plus: LPS Assay for Vascular cell adhesion molecule 1 (VCAM1) Biomarker Activity (AID 2283086); conditions: primary human HUVEC with PBMC; actives raise or lower the signal
# How it was run: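 HUVEC + PBMC co-culture, LPS system; compound 24 h; VCAM-1 by ELISA; bidirectional fit vs DMSO control; parallel SRB (0.1%, TCA-fixed, 560 nm) for cytotoxicity.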
# [16] = read-out: CD40, CD40 (gene 958); assay: BSK_SAg_CD40: BioMAP Diversity Plus: SAg Assay for CD40 Biomarker Activity (AID 2283088); conditions: primary human HUVEC with PBMC; actives raise or lower the signal
# How it was run: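 Fluorescence ELISA read-out of CD40 from umbilical vein endothelium plus peripheral blood mononuclear cells, sampled 24 h after dosing. Values come from bidirectional curve fitting with DMSO as baseline.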
# [17] = read-out: CD69, CD69 (gene 969); assay: BSK_SAg_CD69: BioMAP Diversity Plus: SAg Assay for CD69 Biomarker Activity (AID 2283089); conditions: primary human HUVEC with PBMC; actives raise or lower the signal;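 for AC50: cell surface CD69 protein quantified by ELISA with fluorescence detection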
# How it was run: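 HUVEC co-cultured with PBMC were dosed with chemical, and CD69 was measured by ELISA with fluorescence read-out 24 h later. Bidirectional curve fitting used DMSO as negative control and activity baseline.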
# [18] = read-out: CD38, CD38 (gene 952); assay: BSK_SAg_CD38: BioMAP Diversity Plus: SAg Assay for CD38 Biomarker Activity (AID 2283087); conditions: primary human HUVEC with PBMC; actives raise or lower the signal
# How it was run: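 Human HUVEC plus PBMC co-culture stimulated with superantigen; CD38 measured by ELISA 24 h after chemical dosing. Fluorescence read-out, bidirectional fit against DMSO; cytotoxicity tracked in parallel by SRB and Alamar Blue.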
# [19] = read-out: C-C motif chemokine 2 (Homo sapiens) (UniProt P13500); assay: BSK_KF3CT_MCP1: BioMAP Diversity Plus: KF3CT Assay for Monocyte Chemoattractant Protein 1 (MCP1/CCL2) Biomarker Activity (AID 2283073); conditions: primary human keratinocytes with fibroblasts; actives raise or lower the signal
# How it was run: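 Keratinocytes and foreskin fibroblasts were co-cultured, dosed with chemical, and sampled 24 h later. MCP-1 was quantified by ELISA, and the endpoint was analyzed with bidirectional fitting using DMSO as negative control.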
# Sequence of Tumor necrosis factor (Homo sapiens) (P01375 whole entry, looked up): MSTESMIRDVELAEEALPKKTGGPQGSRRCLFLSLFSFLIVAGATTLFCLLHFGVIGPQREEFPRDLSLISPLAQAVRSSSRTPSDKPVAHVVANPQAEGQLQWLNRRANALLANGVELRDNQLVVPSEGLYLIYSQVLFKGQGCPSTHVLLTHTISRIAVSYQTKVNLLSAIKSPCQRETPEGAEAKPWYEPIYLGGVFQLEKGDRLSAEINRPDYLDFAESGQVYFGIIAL
# Sequence of E-selectin (Homo sapiens) (P16581 whole entry, looked up): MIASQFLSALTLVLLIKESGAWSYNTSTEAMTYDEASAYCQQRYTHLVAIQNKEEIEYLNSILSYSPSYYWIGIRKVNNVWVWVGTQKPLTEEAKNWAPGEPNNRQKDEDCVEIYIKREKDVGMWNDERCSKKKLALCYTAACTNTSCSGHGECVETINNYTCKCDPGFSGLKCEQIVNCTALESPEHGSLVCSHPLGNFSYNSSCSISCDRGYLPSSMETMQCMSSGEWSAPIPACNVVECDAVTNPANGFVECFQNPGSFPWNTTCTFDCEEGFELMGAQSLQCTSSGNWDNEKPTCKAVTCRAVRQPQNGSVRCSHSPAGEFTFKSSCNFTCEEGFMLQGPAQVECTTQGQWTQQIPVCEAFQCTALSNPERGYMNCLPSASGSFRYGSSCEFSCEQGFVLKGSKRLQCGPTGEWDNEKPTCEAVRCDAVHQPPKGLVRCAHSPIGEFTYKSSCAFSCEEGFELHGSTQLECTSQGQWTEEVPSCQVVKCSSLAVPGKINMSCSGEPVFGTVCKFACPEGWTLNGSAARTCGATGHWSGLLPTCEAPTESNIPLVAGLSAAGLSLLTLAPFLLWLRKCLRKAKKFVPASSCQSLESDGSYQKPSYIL
smiles,measurement,setting,value
CCOP(=S)(NC(C)C)Oc1ccccc1C(=O)OC(C)C (configuration not stated),outcome,[1],inactive
same,outcome,[2],inactive
same,outcome,[3],inactive
same,outcome,[4],inactive
same,outcome,[5],inactive
same,outcome,[6],inactive
same,outcome,[7],inactive
same,outcome,[8],inactive
same,outcome,[9],inactive
same,outcome,[10],inactive
same,outcome,[11],inactive
same,outcome,[12],inactive
same,outcome,[13],inactive
same,AC50,[14],4.8 µM (active)
same,outcome,[15],inactive
same,outcome,[16],inactive
same,outcome,[17],inactive
O=c1ssc(Cl)c1Cl,AC50,[1],3.02 µM (active)
same,AC50,[2],2.71 µM (active)
same,AC50,[3],20 µM (active)
same,AC50,[4],5.92 µM (active)
same,AC50,[5],5.59 µM (active)
same,AC50,[6],6.46 µM (active)
same,AC50,[7],7.38 µM (active)
same,AC50,[8],5.34 µM (active)
same,AC50,[9],4.19 µM (active)
same,AC50,[10],6.46 µM (active)
same,AC50,[11],2.22 µM (active)
same,AC50,[12],4.28 µM (active)
same,AC50,[13],8.4 µM (active)
same,outcome,[14],inactive
same,AC50,[15],6.59 µM (active)
same,AC50,[18],4.94 µM (active)
same,AC50,[16],5.44 µM (active)
same,AC50,[17],6.02 µM (active)
O=C(O)C(F)(F)C(F)(F)C(=O)O,outcome,[1],inactive
same,outcome,[2],inactive
same,outcome,[4],inactive
same,outcome,[5],inactive
same,outcome,[6],inactive
same,outcome,[7],inactive
same,outcome,[8],inactive
same,outcome,[9],inactive
same,outcome,[10],inactive
same,outcome,[11],inactive
same,outcome,[12],inactive
same,outcome,[13],inactive
same,outcome,[14],inactive
same,outcome,[15],inactive
same,outcome,[16],inactive
same,outcome,[17],inactive
O=C(O)C(F)(F)OC(F)(F)C(F)(F)OC(F)(F)C(=O)O,outcome,[1],inactive
same,outcome,[2],inactive
same,outcome,[19],inactive
same,outcome,[4],inactive
same,outcome,[5],inactive
same,outcome,[6],inactive
same,outcome,[7],inactive
same,outcome,[8],inactive
same,outcome,[9],inactive
same,outcome,[10],inactive
same,outcome,[11],inactive
same,outcome,[12],inactive
same,outcome,[13],inactive
same,outcome,[14],inactive
same,outcome,[15],inactive
same,outcome,[16],inactive
same,outcome,[17],inactive
c1cc2c3c(cccc3c1)CC2,outcome,[1],inactive
same,outcome,[2],inactive
same,outcome,[3],inactive
same,outcome,[4],inactive
same,outcome,[5],inactive
same,outcome,[6],inactive
same,outcome,[7],inactive
same,outcome,[8],inactive
same,outcome,[9],inactive
same,outcome,[10],inactive
same,outcome,[11],inactive
same,outcome,[12],inactive
same,outcome,[13],inactive
same,outcome,[14],inactive
same,outcome,[15],inactive
same,outcome,[18],inactive
same,outcome,[16],inactive
same,outcome,[17],inactive
O=P(Oc1ccccc1)(Oc1ccccc1)Oc1ccccc1,outcome,[1],inactive
same,outcome,[2],inactive
same,outcome,[3],inactive
same,outcome,[4],inactive
same,outcome,[5],inactive
same,outcome,[6],inactive
same,AC50,[7],30.6 µM (active)
same,AC50,[8],30.6 µM (active)
same,outcome,[9],inactive
same,AC50,[10],30 µM (active)
same,outcome,[11],inactive
same,AC50,[12],32.1 µM (active)
same,outcome,[13],inactive
same,AC50,[14],3.97 µM (active)
same,AC50,[15],20 µM (active)
same,AC50,[18],31.7 µM (active)
same,AC50,[16],25.9 µM (active)
same,AC50,[17],31.6 µM (active)
CC(C)Nc1ccc(Nc2ccccc2)cc1,AC50,[1],24.4 µM (active)
same,AC50,[2],28.9 µM (active)
same,AC50,[3],17.3 µM (active)
same,AC50,[4],20 µM (active)
same,AC50,[5],31.6 µM (active)
same,AC50,[6],12.9 µM (active)
same,AC50,[7],20 µM (active)
same,AC50,[8],15.8 µM (active)
same,AC50,[9],9.74 µM (active)
same,AC50,[10],10.1 µM (active)
same,AC50,[11],0.0166 µM (active)
same,AC50,[12],8.91 µM (active)
same,AC50,[13],8.74 µM (active)
same,AC50,[14],12.7 µM (active)
same,AC50,[15],10.2 µM (active)
same,AC50,[18],4.14 µM (active)
same,AC50,[16],13.1 µM (active)
same,AC50,[17],3.37 µM (active)
